Measurements published in PubChem BioAssay AID1626 (SRMLSC, 2009).
Out of some 220,000 compounds screened, about 2,000 (0.91%) were called active. Another 2% or so got no clear call; they are omitted. A selection follows. Entries with a potency or affinity are not part of this list. Values without a mark were called inactive. No stated cut-off is given here; in the data, inconclusive means inhibition above about 80% without an active follow-up result; inactive means below that; test concentration not stated here.

Assay: M. tuberculosis H37Rv growth inhibitors, H37Rv strain (AID 1626);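 further: bacteria incubated seven days before Alamar blue readout; 0% = bacteria only wells and 100% = bacteria with antibiotic wells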
Settings: hits give high values, concentration not given here

Compound	inhibition [%]
CC(=O)Nc1ccccc1O	-3.72
O=C(Nc1ccccc1O)c1ccccc1O	0.57
C/C(=C\C(=O)c1cccnc1)Nc1ccc(O)cc1	-6.05
C/C(=C\C(=O)c1ccccc1)Nc1ccc(O)cc1	-1.7
COc1ccc(NC(=S)NC(C)c2ccncc2)cc1OC (stereo not given)	0.92
O=C(O/N=C(\c1ccccc1)c1ccccn1)c1cccc2ccccc12	4.72
CCN(CC(=O)NCc1cccs1)c1ccc(S(=O)(=O)N2CCN(C)CC2)cn1	-7.08
COc1ccc(-c2csc(/C(C#N)=C\c3ccc(O)c([N+](=O)[O-])c3)n2)cc1OC	73.4
COc1ccc(-c2csc(/C(C#N)=C\c3ccc(OC)c([N+](=O)[O-])c3)n2)cc1	5.82
COc1ccc(S(=O)(=O)N2CCCCC2)cc1NC(=O)c1cc(C)on1	-0.76
CNC(=S)Nn1cnc2ccccc21	0.16
c1ccc(-c2ccc(-n3ccnc3)cc2)cc1	1.87
COc1ccc(-n2ccnc2)cc1	1.8
COc1ccc(OC)c(N2C(=O)CC(Cc3ccc(Cl)cc3)C2=O)c1 (stereo not given)	-4.41
Cc1nc2ccccc2c(=O)n1/N=C/C=C/c1ccccc1	-2.49
COc1cc2c(cc1OC)C1(NCC2)C(=O)Nc2ccccc21 (stereo not given)	0.79
COc1ccc2c(c1)C1(Nc3ccccc3C(=O)N1c1ccccc1)C(=O)N2 (stereo not given)	-1.38
COc1ccc(C(=O)C2CCCN(Cc3ccc4nonc4c3)C2)c(OC)c1 (stereo not given)	4.61
CC(C)NC(=O)NC(=O)CSc1ccccc1F	8.25
COc1ccc(-c2cn[nH]c2N)cc1	3.3
Nc1[nH]ncc1-c1ccccc1	48.5
O=C(NCc1cn2ccsc2n1)c1cccs1	2.94
O=C(COC(=O)c1cc(S(=O)(=O)N2CCOCC2)ccc1O)Nc1cc(S(=O)(=O)N2CCCC2)ccc1Cl	-7.64
Cc1cccnc1NC(=O)Nc1ccccc1	-2.38
Cc1ccc(C(=O)Nc2ccc3c(c2)CCC3)cc1	27.7

Compound	inhibition [%]
Cc1nc(NC(=O)c2ccc(F)cc2)sc1C(=O)Nc1ccc2c(c1)CCC2	10.8
O=C1CC2(CCCCCC2)Oc2ccc(Cl)cc21	-6.31
COc1cccc(-c2cc(C(=O)NCCN3CCOCC3)no2)c1	0.49
COc1ccc(NC(=S)NCCCN2CCOCC2)cc1	-0.5
CCCc1ccc(OCc2nc(-c3ccc(NC(=O)c4cccs4)cc3)no2)cc1	15.6
Cc1ccccc1OCc1nc(-c2ccc(NC(=O)c3ccco3)cc2)no1	19.3
Cc1ccc(-n2c(-c3ccncc3)n[nH]c2=S)cc1	-9.92
Cc1cc2oc(C(=O)N(Cc3cccs3)C3CCS(=O)(=O)C3)cc(=O)c2cc1Cl (stereo not given)	0.6
O=C(NCCc1ccccc1)C1CCN(Cc2ccccc2F)CC1	0.69
CCCSc1nnc(Cn2c(=O)sc3ccccc32)n1C	3.51
CCOC(=O)c1c(NC(=O)C2COc3ccccc3O2)sc(C)c1C (stereo not given)	-3.73
Cc1ccc(OCC(=O)Nc2sc3c(c2C#N)CC(C)(C)NC3(C)C)cc1	10.1
CCOC(=O)c1c(NC(=O)C2COc3ccccc3O2)sc(C(C)=O)c1C (stereo not given)	-3.37
CC1(C)Cc2c(sc(NC(=O)COc3ccccc3)c2C#N)C(C)(C)N1	-3.34
CCOC(=O)c1cc2occc2n1CCCN1C(=O)c2ccccc2C1=O	-1.25
CCc1cc2ccc(OC)cc2nc1SCC(=O)NNC(C)=O	2.9
CC(=O)N(NC(N)=O)C(C)CC(=O)C1C(C)C=CCC1(C)C (stereo not given)	-4.41
CC(c1nnnn1C(C)(C)C)N(Cc1cccnc1)Cc1ccccc1Cl (stereo not given)	11.3
O=C(Cc1cc(=O)[nH][nH]1)N/N=C/c1ccccc1Cl	0.78
O=[N+]([O-])c1ccc(/C=N/N/C(=N/c2ccccn2)c2ccccn2)cc1	6.35
O=C(COc1ccccc1[N+](=O)[O-])N/N=C/c1ccc(O)c([N+](=O)[O-])c1	-1.06
C=CCNC(=S)NNC(=O)c1ccc(=O)n(Cc2ccc(Cl)cc2Cl)c1	2.51
COC(=O)/C(=C1/Oc2ccc(C(C)(C)C)cc2S1)C(F)(F)F	-3.79
COC(=O)/C(=C1/Oc2ccc(C)cc2S1)C(F)(F)F	1.01
CCCCCn1c(=O)[nH]c2cc(C(=O)NCCN(CC)CC)ccc2c1=O	2.41
